High-throughput results as filed in PubChem.
Imprint erasure: genomic imprint erasure induction. mouse ES Peg3-LacZ reporter, beta-gal luminescence, 40 h. Potency, µM (top dose mostly 60.7 µM), for inactives: at the highest dose activity change, positive = activation, most hits filed as activators. actives 0.02% (n = 110,000). AID 1948
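Imprint erasure is scored as LacZ activity from the silenced maternal Peg3 allele in feeder-free female ES cells cultured 40 h with LIF. Luminescence is normalized to in-plate negative controls and fitted to the Hill equation.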
TSHR ag: TSH receptor (human) agonism; P16473; HEK293-CNG-TSHR cells (CNG channel as cAMP sensor), membrane potential dye, cAMP; Potency, µM (highest dose often 57.1 µM), for the others: top-dose activation, actives largely listed as activators; actives 0.48% (n = 73,000); AID 926; active = well fitted activation curve with a large enough effect in the main read-out, with a control signal flat, not every such curve was filed as active; inconclusive = small, poorly fitted or top-dose-only effect, or a change in a side signal; inactive = no such curve, though single readings can be large or run the other way; % of control where 0% means no effect;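 note: the control signal comes from parental cells without the receptor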
Target sequence (P16473 whole entry, looked up): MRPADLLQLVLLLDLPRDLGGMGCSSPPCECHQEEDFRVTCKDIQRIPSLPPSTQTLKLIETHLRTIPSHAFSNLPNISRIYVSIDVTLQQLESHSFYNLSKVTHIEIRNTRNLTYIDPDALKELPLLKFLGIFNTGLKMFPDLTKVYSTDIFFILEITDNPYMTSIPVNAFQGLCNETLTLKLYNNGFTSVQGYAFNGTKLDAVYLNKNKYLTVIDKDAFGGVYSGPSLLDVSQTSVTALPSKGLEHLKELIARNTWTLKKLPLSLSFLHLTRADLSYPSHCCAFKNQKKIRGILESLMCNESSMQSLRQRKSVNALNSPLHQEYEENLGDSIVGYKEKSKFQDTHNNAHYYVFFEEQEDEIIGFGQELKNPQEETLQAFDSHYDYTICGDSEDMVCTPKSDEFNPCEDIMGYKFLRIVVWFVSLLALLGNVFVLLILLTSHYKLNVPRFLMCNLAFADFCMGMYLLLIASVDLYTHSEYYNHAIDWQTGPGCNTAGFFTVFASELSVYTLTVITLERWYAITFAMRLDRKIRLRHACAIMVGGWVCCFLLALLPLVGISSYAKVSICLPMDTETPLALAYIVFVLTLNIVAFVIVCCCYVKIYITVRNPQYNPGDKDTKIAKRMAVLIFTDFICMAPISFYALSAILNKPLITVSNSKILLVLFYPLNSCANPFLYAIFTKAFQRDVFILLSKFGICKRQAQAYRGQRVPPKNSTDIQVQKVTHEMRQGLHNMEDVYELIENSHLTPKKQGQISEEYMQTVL
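cAMP rise detected as CNG-channel membrane depolarization by fluorescent dye (emission 590 nm), 30 min after compound, following 60 min dye loading containing 100 uM RO 20-1724 at room temperature. Cells: TSHR/CNG HEK 293, with parental CNG HEK 293 as control.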
p53ts 32C tox: p53ts cell cytotoxicity, permissive temperature | H1299-p53A138V at 32C, ATP luminescence viability, 24 h | Potency, µM (series often up to 46.1 µM), for inactives: top-dose activity change, negative = cytotoxicity, hits mostly cytotoxic | actives 0.93% (n = 130,000);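 note: 0% = DMSO and -100% = full killing by reference compound; nearly all actives have a fitted effect of over 55% in size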
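Cells: H1299 p53ts (A138V), 600/well, pre-incubated 16–30 h at 37C. Cpd up to 46 uM, 24 h, 32C. Readout: ATPlite luminescence, 20 min RT. Normalization: DMSO vs tamoxifen 100 uM. AC50 by Hill equation.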
HEK293 cAMP cs: raises cAMP in parental HEK293 cells, TSHR agonist counter-screen. parental HEK293 CNG cAMP sensor, membrane potential fluorescence. Potency, µM (top dose mostly 57.1 µM), without a hit: at the top dose activation, usual class: activators. actives 2.5% (n = 73,000). AID 938; note: % of control where 0% means no effect; nearly all actives have a fitted effect of over 55% in size
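Parental HEK 293 cells stably expressing a cAMP-gated CNG channel were loaded with membrane potential dye containing 100 uM RO 20-1724 for 60 min. Compound added for 30 min; depolarization read as fluorescence intensity at 590 nm.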
p53ts 39C kill: kills p53ts cells at the nonpermissive temperature; H1299-p53A138V viability at 39C, ATP luminescence, 24 h; actives 1.5% (n = 130,000); Potency, µM (titrated, usually from 46.1 µM), inactives show top-dose activity change, negative = cell killing, actives largely listed as cytotoxic; note: % is set by controls: 0 for no effect and ±100 for the full control effect; nearly all actives have a fitted effect of over 55% in size
IkB sig inh: IkB pathway inhibition in ABC-DLBCL cells; Potency, µM (highest dose often 57.1 µM), for inactives: top-dose IkBa stabilization activation; ABC-DLBCL IkBa-CBG/CBR dual luciferase ratio, 4 h; response scale: scaled: untreated 0%, proteasome inhibitor 100%; actives 0.04% (n = 110,000); active = well fitted curve in the direction sought with a large enough effect in the signal ratio, not every such curve was filed as active; inconclusive = small, poorly fitted or top-dose-only effect, or a change in a side signal; the % refers to the signal ratio;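 note: the direction sought is a rising ratio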
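In this assay, an IκBα–CBG68 fusion accumulates when IKK-driven degradation is blocked; native CBR normalizes for cell number. OCI-Ly3 cells were treated 4 h with compound and doxycycline, then green and red light read after Chroma-Glo addition.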
Starred values were filed as active, the others as inactive; ? = inconclusive; . = not tested or not shown; [ ] = remark or other dose. Compounds with a hit are over-represented: about 3.1% of the library has one in this group of screens. Unless noted, calls come from the whole dose curve; as a rule, active = well fitted curve in the direction sought with a large enough effect; inconclusive = small, poorly fitted or top-dose-only effect, or another doubt; inactive = no such curve, though single readings can be large; an effect the other way counts as inactive or inconclusive. Potency is the fitted concentration of half-maximal effect.

SMILES | Imprint erasure | TSHR ag | p53ts 32C tox | HEK293 cAMP cs | p53ts 39C kill | IkB sig inh
NC[C@@H]1O[C@H](C23CC4CC(CC(C4)C2)C3)Cc2c1ccc(O)c2O | -31% | -11% | ? | -8% | 20µM* | 2%
CNC(=O)[C@@H]1O[C@@H](n2cnc3c(N)ncnc32)[C@@H](O)[C@H]1O | . | ? | -13% | 3.2µM* | -10% | ?
Fc1ccc(-c2nc3n(n2)Cc2ccccc2-3)cc1 | -94% | 10% | 16µM* | 10% | ? | 12%
COc1ccc(NC(=O)C2CCN(c3nc(C)cc(C)n3)CC2)cc1 | . | . | -4% | . | 24% | .
COc1ccc(C(=O)Nc2ccccc2C(N)=O)cc1 | -68% | 4% | 13µM* | -3% | 13µM* | ?
CCC(C)Cn1c(/C=C/c2ccccc2)nc2ccccc21 (stereo not drawn) | -14%[10.9 µM] | . | ? | . | 13µM* | ?
CCc1ccc(NC(=O)c2ccc(F)c(S(=O)(=O)NC3CCCCCC3)c2)cc1 | -20%[10.9 µM] | . | 16% | . | -9% | ?
COc1cc(N=c2c([N+](=O)[O-])nn(-c3ccc4c(c3)OCCO4)n2O)cc(OC)c1 | . | . | . | . | 11µM* | .
CC(=O)c1ccc(S(=O)(=O)Nc2cccc(-c3ccc(N4CCCCC4)nn3)c2)cc1 | -17%[10.9 µM] | . | 10µM* | . | 5µM* | ?
O=c1c(-c2ccc(Cl)cc2)nc2cnc(N3CCNCC3)nc2n1CCc1ccccc1 | -35% | 0% | ? | -5% | ? | -2%[11.4 µM]
NC[C@@H]1O[C@H](c2ccccc2)Cc2c1ccc(O)c2O | -37% | 6% | ? | -8% | ? | 1%
O=C1c2ccccc2C(=O)N1Cc1nc(-c2ccncc2)no1 | -13% | 14% | 3% | 14% | 10% | 1%
Cc1nc2cnc(N3CCNCC3)nc2n(CCC#N)c1=O | . | -2% | -7% | -3% | 6% | 2%[11.4 µM]
CC(=O)c1nc2ccccc2n1S(=O)(=O)c1ccc(C)cc1 | -15% | -3% | 5% | 8% | 0% | ?
COCCCNC(=O)c1ccc2c(c1)nc1n2CCCCC1 | -5%[10.9 µM] | . | ? | . | 10µM* | -1%
Cc1ccc(CNC(=O)c2nc(S(=O)(=O)Cc3ccc(C)cc3)ncc2Cl)cc1 | -8%[10.9 µM] | . | 16µM* | . | 13µM* | -2%
O=C(NCCc1ccccc1Cl)c1ccc2c(c1)nc1n2CCOC1 | -19%[10.9 µM] | . | 16µM* | . | 4µM* | -2%
Cc1nc2nc(NC(=O)c3ccc(F)cc3)[nH]n2c(=O)c1Cc1ccccc1 | -4%[10.9 µM] | . | -1% | . | 25% | ?
O=C(CCCn1c(=O)c2cccn2c2ccccc21)NCCc1ccc(Cl)cc1 | -22%[10.9 µM] | . | 10µM* | . | 13µM* | ?
O=C(O)c1ccc(S(=O)(=O)c2ccc3c(c2)C(=O)N(CC2CCCO2)C3=O)cc1 (stereo not drawn) | -2% | ? | -1% | 20µM* | 9% | 1%
c1ccc(-c2noc(-c3ccc4c(c3)OCO4)n2)nc1 | -92% | 10% | 0.63µM* | 10% | 1µM* | ?
COc1ccc(CNc2ccnc(-c3ccccc3C(F)(F)F)n2)c(OC)c1 | -20% | ? | 8% | 7.9µM* | 6% | 3%[11.4 µM]
CCn1cc(SCC(=O)NCc2ccc3c(c2)OCO3)c2ccccc21 | -90% | ? | 5µM* | ? | 5µM* | ?
CC(C)C[C@@H](N)C(=O)Nc1ccc2ccccc2c1 | -5%[10.9 µM] | 1%[11.4 µM] | 3%[9.22 µM] | -2%[11.4 µM] | -3%[9.22 µM] | 1%[11.4 µM]
COc1ccc2c(c1)CCC1C2CC[C@]2(C)[C@H](NCCCCCCN3C(=O)C=CC3=O)CC[C@@H]12 (stereo partly drawn) | . | 9% | -7% | 1% | 14% | -4%
SMILES | Imprint erasure | TSHR ag | p53ts 32C tox | HEK293 cAMP cs | p53ts 39C kill | IkB sig inh
O=C(NC1=NCCS1)c1ccc2c(c1)C(=O)N(Cc1ccco1)C2=O | -15% | 24% | 5% | 0% | 3% | 4%
CCN1CCN(Cc2ccccc2NC(=O)Nc2ccc(C)cc2)CC1 | -11% | -2% | -18% | 0% | -9% | -2%
Cc1c(C(=O)NCc2ccc3c(c2)OCO3)oc2ccccc12 | -8% | ? | -17% | 25µM* | -1% | ?
CS(=O)c1nc(-c2ccc(Br)cc2)cc(-c2ccccc2)c1C#N (stereo not drawn) | -26% | ? | 20µM* | ? | ? | ?
COc1cc(OC)cc(-c2nc3ccccc3c(=O)o2)c1 | . | . | -5% | . | 22% | .
COc1ccc(C2C(=O)c3ccccc3C2=O)cc1 | -10% | . | 10µM* | . | 13µM* | .
CCCC(=O)Nc1cccc(-c2nc3ccccc3o2)c1 | -14% | -7% | 2% | 6% | 5% | 1%
N#Cc1c(C(F)(F)F)cc(-c2ccco2)nc1SCc1ccncc1 | -9% | ? | -9% | ? | -19% | 1%
Cc1csc2nc(COC(=O)c3ccc(NC(=O)C(C)Oc4ccccc4)cc3)cc(=O)n12 (stereo not drawn) | -9%[10.9 µM] | . | -1% | . | 12% | ?
Cc1cccc(NC(=O)CSc2ncc(-c3ccc(Br)cc3)[nH]2)c1 | 27%[10.9 µM] | . | ? | . | 13µM* | ?
Cc1oc(-c2ccc(Cl)cc2)nc1CSc1nc2ncccc2[nH]1 | . | . | 9% | . | . | .
Cc1ccc(CN2CCN(C3CCN(C(=O)Nc4ccc(C)cc4Cl)CC3)C(=O)C2=O)cc1 | -7%[10.9 µM] | . | 11% | . | -22% | -2%
Cc1ccc(Cn2cccc(NC(=O)c3ccco3)c2=O)cc1 | -9% | ? | -10% | 16µM* | -15% | 3%
CCn1c(SCC(=O)Nc2ccccc2-c2ccccc2)nnc1-c1ccoc1C | -4% | ? | 2% | ? | -2% | 1%
Cc1nc(NCc2ccco2)c2c3c(sc2n1)CCC3 | -11% | ? | -18% | 16µM* | -25% | ?
O=C(CN1C=NS(=O)(=O)c2ccccc21)Nc1ccc(Br)cc1 | -5%[10.9 µM] | . | 9% | . | -11% | 1%
Cc1cc(C)c(S(=O)(=O)Nc2ccc(-c3ccc(N4CCC(C)CC4)nn3)cc2)cc1C | -8%[10.9 µM] | . | -15% | . | 39% | 23%
